Structures are written as SMILES. Compounds without any hit were thinned out: in the full panel of roughly 83,000, 20% have a hit.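 In brief: 96-well plates, 48 h treatment, single concentration, percent growth endpoint.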 A number with no mark means an inactive call. Activity calls are given as the source filed them. How the source made its calls: active means growth percent below 10; inactive means the rest.

These results are taken from PubChem BioAssay (NCI).

Some test systems named below: RPMI-8226 leukemia; OVCAR-8 ovarian; OVCAR-5 ovarian; OVCAR-4 ovarian; SK-OV-3 ovarian; IGROV1 ovarian; OVCAR-3 ovarian; HS 578T breast; NCI/ADR-RES ovarian; T-47D breast; BT-549 breast; MDA-MB-435 melanoma; SW-620 colon; MCF7 breast; HCT-116 colon; HCC-2998 colon; KM12 colon.
Holding throughout (assay): NCI-60 one-dose screen, 48 h (100 = growth as untreated, 0 = no growth, -100 = all killed)
Common to all, as to settings: 10 µM

On to `c1ccc(CSc2nnc3c4c5c(sc4nc(-c4cccnc4)n23)CCCCCC5)cc1`, for which the growth in the assay on RPMI-8226 leukemia is 20.1%; in the assay on OVCAR-8 ovarian, 20.3%; in the assay on OVCAR-5 ovarian, 95.2%; in the assay on OVCAR-4 ovarian, 27.3%; in the assay with SK-OV-3 ovarian it was 71.2%; in the assay with IGROV1 ovarian, 77%. In addition, the growth in the assay with OVCAR-3 ovarian was 36.4%; with HS 578T breast, 86.2%; in the assay on NCI/ADR-RES ovarian, 100%; in the assay on T-47D breast, 14%; in the assay on BT-549 breast, 41.1%; in the assay with MDA-MB-435 melanoma it was 19.1%. Moreover, the growth with SW-620 colon is 55.3%; with MCF7 breast it was 37.6%; with HCT-116 colon it was 29.3%; in the assay with HCC-2998 colon it was 46.5%; in the assay on KM12 colon it was 34.4%.
With `COc1cc(C2CC(c3ccc(Nc4ccnc5cc(Cl)ccc45)cc3)=NN2c2ccc(Cl)cc2)cc(OC)c1OC` (stereo not drawn), the growth in the assay on RPMI-8226 leukemia is 44.7%; in the assay on OVCAR-8 ovarian, 53.8%; with OVCAR-5 ovarian, 80.6%; with OVCAR-4 ovarian, 69.7%; in the assay on SK-OV-3 ovarian, 79.2%; in the assay on IGROV1 ovarian it was 57.5%. The growth in the assay with OVCAR-3 ovarian is 38%; in the assay with HS 578T breast, 61.6%; in the assay on NCI/ADR-RES ovarian it was 29.6%; in the assay with T-47D breast it was 41.3%; with BT-549 breast, 68.4%; with MDA-MB-435 melanoma it was 8.05% (active). In addition, the growth in the assay with SW-620 colon is 39.4%; in the assay with MCF7 breast, 29.4%; in the assay with HCT-116 colon, 46.6%; in the assay with HCC-2998 colon, 55.4%; in the assay on KM12 colon, 30.5%.
With `ClC(Cl)(Cl)c1nc2nccnc2[nH]1`, the growth is 98.8% in the assay on RPMI-8226 leukemia; 107% with OVCAR-8 ovarian; 104% in the assay with OVCAR-5 ovarian; 97.3% with OVCAR-4 ovarian; 102% in the assay with SK-OV-3 ovarian; 103% with IGROV1 ovarian. Also, the growth with OVCAR-3 ovarian was 118%; with HS 578T breast, 99.2%; with NCI/ADR-RES ovarian, 109%; with T-47D breast it was 101%; in the assay on BT-549 breast, 103%; in the assay on MDA-MB-435 melanoma, 102%. For the same molecule, the growth is 107% with SW-620 colon; 94.1% in the assay on MCF7 breast; 103% in the assay on HCT-116 colon; 122% in the assay on HCC-2998 colon; 106% in the assay on KM12 colon.
With `Nc1c(C(=O)Nc2ccccc2)sc2nc3c(cc12)C(O)CCC3` (stereo not drawn), the growth with RPMI-8226 leukemia was 11.6%; in the assay on OVCAR-8 ovarian, 31%; with OVCAR-5 ovarian it was 57.1%; in the assay with OVCAR-4 ovarian it was 61.3%; with SK-OV-3 ovarian it was 18.7%; in the assay with IGROV1 ovarian, 29.4%. Besides, the growth in the assay with OVCAR-3 ovarian is -19.1% (active); with HS 578T breast, 39.6%; with NCI/ADR-RES ovarian it was 11.6%; in the assay with T-47D breast it was 53.9%; with BT-549 breast, 66%; in the assay with MDA-MB-435 melanoma it was -27.2% (active). For the same molecule, the growth is 29.6% with SW-620 colon; 18.4% in the assay on MCF7 breast; 22% in the assay on HCT-116 colon; 17.9% in the assay with HCC-2998 colon; 25.8% in the assay on KM12 colon.
On to `CCCC(F)C(=O)O` (stereo not drawn), for which the growth is 98.4% in the assay with RPMI-8226 leukemia; 98.2% with OVCAR-8 ovarian; 115% in the assay on OVCAR-5 ovarian; 106% with OVCAR-4 ovarian; 98.3% in the assay on SK-OV-3 ovarian; 107% with IGROV1 ovarian. The growth in the assay on OVCAR-3 ovarian was 116%; in the assay on HS 578T breast, 100%; in the assay on NCI/ADR-RES ovarian it was 108%; in the assay with T-47D breast it was 97.7%; with BT-549 breast, 111%; in the assay on MDA-MB-435 melanoma it was 95.8%. For the same molecule, the growth in the assay with SW-620 colon is 105%; in the assay on MCF7 breast it was 97.8%; in the assay with HCT-116 colon it was 102%; in the assay with HCC-2998 colon, 111%; in the assay with KM12 colon, 106%.
On to `COc1ccc(-c2nn(-c3cccc(NC(=O)c4ccc(Cl)c(Cl)c4)c3)cc2-c2ccncc2)cc1Cl`, for which the growth was 58% in the assay with RPMI-8226 leukemia; 75.5% in the assay on OVCAR-8 ovarian; 92.4% with OVCAR-5 ovarian; 93.3% with OVCAR-4 ovarian; 82.2% in the assay on SK-OV-3 ovarian; 84.5% in the assay with IGROV1 ovarian. The growth was 81.9% with OVCAR-3 ovarian; 72.5% with HS 578T breast; 61.4% in the assay on NCI/ADR-RES ovarian; 62.8% in the assay with T-47D breast; 95.4% with BT-549 breast; 24.8% in the assay with MDA-MB-435 melanoma. The growth in the assay with SW-620 colon is 81.5%; with MCF7 breast, 72.1%; with HCT-116 colon, 69.6%; in the assay on HCC-2998 colon, 82%; in the assay on KM12 colon, 55.8%.
Take `COc1ccc2c(c1)C(=O)c1c-2c(=O)n(CCCN(C)C)c2cc(OC)c(OC)cc12`: the growth in the assay with RPMI-8226 leukemia is 66.6%; in the assay on OVCAR-8 ovarian, 62.1%; in the assay with OVCAR-5 ovarian it was 130%; in the assay with OVCAR-4 ovarian, 74.4%; with SK-OV-3 ovarian it was 69.9%; in the assay with IGROV1 ovarian, 67.2%. Further, the growth with OVCAR-3 ovarian was 94.9%; in the assay with HS 578T breast, 119%; with NCI/ADR-RES ovarian it was 58.7%; with T-47D breast, 81.2%; in the assay with BT-549 breast, 86.1%; in the assay on MDA-MB-435 melanoma it was 80.9%. Further, the growth in the assay with SW-620 colon is 56.8%; in the assay with MCF7 breast, 28.4%; in the assay with HCT-116 colon, 53.1%; in the assay with HCC-2998 colon it was 82.8%; with KM12 colon it was 69.5%.
Regarding `Cc1c(Cl)cccc1NC(=O)c1sc2nc3c(cc2c1N)C(=O)CCC3`, the growth in the assay with RPMI-8226 leukemia is 5.08% (active); in the assay on OVCAR-8 ovarian it was 13.5%; in the assay on OVCAR-5 ovarian it was 31.8%; in the assay on OVCAR-4 ovarian, 40.4%; with SK-OV-3 ovarian it was 14.4%; with IGROV1 ovarian it was 9.61% (active). Besides, the growth in the assay on OVCAR-3 ovarian is -40.1% (active); with HS 578T breast, 17.1%; in the assay with NCI/ADR-RES ovarian, 2.57% (active); with T-47D breast, 54.5%; in the assay on BT-549 breast, 49.9%; with MDA-MB-435 melanoma it was -43.6% (active). For the same molecule, the growth with SW-620 colon is 18.3%; in the assay on MCF7 breast, 13.5%; in the assay on HCT-116 colon, 14.3%; in the assay with HCC-2998 colon, 25.8%; in the assay with KM12 colon it was 11.1%.
For `COc1ccc2c(c1)C(=O)c1c-2c(OCCN(C)C)nc2ccccc12`, the growth was 17.4% in the assay with RPMI-8226 leukemia; 14.3% in the assay with OVCAR-8 ovarian; 63% in the assay on OVCAR-5 ovarian; 44.1% in the assay with OVCAR-4 ovarian; 61% in the assay on SK-OV-3 ovarian; -18.7% (active) in the assay on IGROV1 ovarian. Besides, the growth in the assay with OVCAR-3 ovarian was 30.4%; with HS 578T breast, 41%; in the assay on NCI/ADR-RES ovarian, 22.8%; in the assay on T-47D breast, 48.2%; with BT-549 breast, 85.4%; in the assay on MDA-MB-435 melanoma, 33.3%. For the same molecule, the growth in the assay on SW-620 colon is -7.66% (active); in the assay with MCF7 breast, 6.19% (active); with HCT-116 colon it was 10.4%; in the assay on HCC-2998 colon, 44.9%; in the assay with KM12 colon, 23.1%.
